Activity calls are given as the source filed them. Calls follow the shape of the dose curve; as a rule, active = well fitted curve in the direction sought with a large enough effect; inactive = no such curve, though single readings can be large or run the other way.

Chain of Lysosomal acid glucosylceramidase (Homo sapiens) (P04062 whole entry N409S): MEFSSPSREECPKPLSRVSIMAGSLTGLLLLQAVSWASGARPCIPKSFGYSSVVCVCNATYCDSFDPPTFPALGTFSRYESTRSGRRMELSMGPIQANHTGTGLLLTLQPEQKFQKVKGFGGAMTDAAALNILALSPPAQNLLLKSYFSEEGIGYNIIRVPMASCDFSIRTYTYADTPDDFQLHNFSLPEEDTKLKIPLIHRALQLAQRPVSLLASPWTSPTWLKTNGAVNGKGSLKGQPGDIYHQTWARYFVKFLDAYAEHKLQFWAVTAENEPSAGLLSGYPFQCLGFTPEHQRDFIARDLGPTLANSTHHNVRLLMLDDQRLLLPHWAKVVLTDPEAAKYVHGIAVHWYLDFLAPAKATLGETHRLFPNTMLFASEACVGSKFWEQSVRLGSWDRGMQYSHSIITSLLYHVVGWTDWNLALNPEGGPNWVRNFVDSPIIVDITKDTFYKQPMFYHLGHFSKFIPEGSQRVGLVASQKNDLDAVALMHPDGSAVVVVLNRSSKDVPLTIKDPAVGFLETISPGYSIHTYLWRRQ

This experiment has as its target Lysosomal acid glucosylceramidase (Homo sapiens) (UniProt P04062). Kind of experiment: qHTS Assay for Inhibitors and Activators of N370S glucocerebrosidase as a Potential Chaperone Treatment of Gaucher Disease: Primary Screen Confirmation Using LC/MS. The note with it: N370S GC spleen homogenate, 4MU-glucoside, LC/MS detection. An excerpt:
NIH Chemical Genomics Center [NCGC] NIH Molecular Libraries Probe Production Centers Network [MLPCN] MLPCN Grant: MH086442-01 Assay Submitter (PI): Wei Zheng Glucocerebrosidase (GC) catalyzes the hydrolysis of beta-glucocerebroside to glucose and ceramide in lysosomes. Mutations in the glucocerebrosidase gene result in Gaucher disease, an autosomal recessive lysosomal storage disorder. Many of the mutations encountered in patients with Gaucher disease are missense alterations that may cause misfolding, decreased stability and/or mistrafficking of this lysosomal protein. […] These inhibitors include iminosugar analogs and three non-iminosugar inhibitors identified from a previous HTS of 62,000 compounds with the wild type recombinant enzyme. However, the enhancement of enzyme activity by the chaperone action of an enzyme inhibitor must be balanced against the direct inhibition of the enzyme. An enzyme activator could also function as a chaperone by binding to the enzyme and helping to correct its misfolding and mistrafficking. While activators for GC have not yet been identified, they may have better therapeutic potential than inhibitors. Therefore the discovery and development of chemical activators may provide a new strategy for the chaperone therapy. We have optimized a new assay using N370S mutant GC derived from the spleen of a Gaucher patient. […] In addition, the MLPCN compound library has expanded, which increases the chance of finding new and better probes. This assay uses liquid chromatography linked to a mass spectrometer to assess the ability of glucocerebrosidase in the spleen homogenate to cleave either 4-methylumbelliferyl-beta-D-glucopyranoside substrate or a labeled version of the natural substrate, glucosylceramide.
NCGC Assay Protocol Summary: This is a fluorogenic enzyme assay with 4-methylumbelliferyl-beta-D-glucopyranoside as the substrate and N370S glucocerebrosidase from human spleen homogenate as the enzyme preparation. Upon the hydrolysis of this fluorogenic substrate, the resulting product, […] which can be detected by a standard fluorescence plate reader. Data were normalized to the controls for basal activity (without enzyme) and 100% activity (with enzyme). The AC50 values were determined from concentration-response data modeled with the standard Hill equation. Assay buffer: 50 mM citric acid (titrated with potassium phosphate to pH 5.0), 100 mM potassium chloride, 10 mM sodium chloride, 1 mM magnesium chloride, 0.01% Tween-20. […] Compounds were monitored using fluorescence detection with an excitation wavelength of […]. […]
Consider `Cc1cc(C)n2ncc(C(=O)Nc3ccc(Br)cc3)c2n1`, for which the Potency was 1.19 µM (active).
With `C#Cc1ccc(NC(=O)c2cnn3c(C)cc(C)nc23)cc1`, the Potency is 3.73 µM (active).
In the case of `O=C(Nc1ccccc1Sc1ccccc1)c1cnn2c1NC(=C1CC1)C=C2C(F)F`, the Potency is 3 µM (active).
The figure for `Cc1cc(C)n2ncc(C(=O)Nc3ccc(C(F)(F)F)cc3)c2n1` is 1.34 µM (active).

Values taken from PubChem BioAssay AID488845 (National Center for Advancing Translational Sciences (NCATS), 2010).
